Reference: PubChem BioAssay (EPA / NIEHS)
Records with an inconclusive call do not appear. Active and inactive are the calls of the source. How the source made its calls, unless noted: active means hit-call score of the fitted dose curve at least 0.9, where 1 is the maximum; inconclusive means response in the unintended direction; inactive means score below 0.9.

Legend:
[1] = Tanguay_ZF_120hpf_YSE_legacy: (Legacy) Oregon State University Tanguay Lab 120 Hour Post-fertilization zebrafish Assay for Yolk Sac Edema (AID 2283634);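 on AC50: actives raise the incidence of yolk sac edema above the DMSO baseline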
Procedure, shortened: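 Presence or absence of yolk sac edema was recorded at 120 hpf in surviving larvae. These were wild-type Tropical 5D embryos, chorion removed at 4 hpf, held in static exposure at 28C from 6 hpf with 0.64% DMSO vehicle.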

[2] = Tanguay_ZF_120hpf_AXIS_legacy: (Legacy) Oregon State University Tanguay Lab 120 Hour Post-fertilization zebrafish Assay for Body Axis Malformation (AID 2283635);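 on AC50: potency for an increased fraction of larvae scored with body axis malformation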
Procedure, shortened: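 Binary scoring of axis defects at 120 hpf under brightfield, fitted positive versus DMSO. Tropical 5D embryos, chorion removed by pronase at 4 hpf, were singly exposed in sealed, dark plates at 28C from 6 hpf; DMSO 0.64% final.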

[3] = Tanguay_ZF_120hpf_EYE_legacy: (Legacy) Oregon State University Tanguay Lab 120 Hour Post-fertilization zebrafish Assay for Eye Malformation (AID 2283636);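 further: binary presence or absence of eye malformation scored by brightfield in 120 hpf larvae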
Procedure, shortened: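 Static waterborne exposure of dechorionated zebrafish embryos (strain Tropical 5D), 6 to 120 hpf, sealed plates at 28C, 0.64% DMSO vehicle. Eye malformation is scored as a binary endpoint, with gain of signal analysed relative to DMSO.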

[4] = Tanguay_ZF_120hpf_SNOU_legacy: (Legacy) Oregon State University Tanguay Lab 120 Hour Post-fertilization zebrafish Assay for Snout Malformation (AID 2283637)
Procedure, shortened: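 Dechorionated zebrafish, individually housed from 6 hpf in covered, sealed wells at 28C with 0.64% DMSO vehicle, were examined at 120 hpf for snout malformation. Responses were binary and analysed positive-direction relative to DMSO.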

[5] = Tanguay_ZF_120hpf_JAW_legacy: (Legacy) Oregon State University Tanguay Lab 120 Hour Post-fertilization zebrafish Assay for Jaw Malformation (AID 2283638);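 on AC50: active means more embryos with jaw malformation than DMSO controls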
Procedure, shortened: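 Binary jaw-malformation call at 120 hpf by brightfield microscopy. Embryos (Tropical 5D strain, chorion removed at 4 hpf) were dosed statically at 6 hpf, one per well, at 28C with 0.64% DMSO. Embryos that died were not scored.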

[6] = Tanguay_ZF_120hpf_OTIC_legacy: (Legacy) Oregon State University Tanguay Lab 120 Hour Post-fertilization zebrafish Assay for Otic Vesicle Malformation (AID 2283639)
Procedure, shortened: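 Statically exposed wild-type 5D zebrafish embryos, kept sealed and dark at 28C through 120 hours post fertilization, were examined by brightfield microscopy for otic vesicle defects. Responses were recorded as present or absent and analysed relative to DMSO.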

[7] = Tanguay_ZF_120hpf_PE_legacy: (Legacy) Oregon State University Tanguay Lab 120 Hour Post-fertilization zebrafish Assay for Pericardial Edema (AID 2283640)
Procedure, shortened: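 Scoring was binary, by brightfield microscopy at 120 hpf, and skipped where mortality occurred. Wild-type embryos were kept under sealed, foil-covered static exposure at 28C in 0.64% (vol/vol) DMSO.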

[8] = Tanguay_ZF_120hpf_BRAI_legacy: (Legacy) Oregon State University Tanguay Lab 120 Hour Post-fertilization zebrafish Assay for Brain Malformation (AID 2283641)
Procedure, shortened: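 Binary brightfield scoring of brain malformation at 120 hpf in Tropical 5D larvae held under static exposure at 28C (0.64% v/v DMSO), non-mortality endpoints skipped if dead. Positive control: 5uM trimethyltin chloride; fit versus DMSO.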

[9] = Tanguay_ZF_120hpf_SOMI_legacy: (Legacy) Oregon State University Tanguay Lab 120 Hour Post-fertilization zebrafish Assay for Somite Malformation (AID 2283647)
Procedure, shortened: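 Binary somite-defect scoring at 120 hpf, omitted for embryos that died, in wild-type (Tropical 5D) zebrafish with chorion removed by pronase at 4 hpf; static exposure began 6 hpf, single embryos per well, 28C, 0.64% DMSO; fitted positive versus DMSO.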

[10] = Tanguay_ZF_120hpf_CFIN_legacy: (Legacy) Oregon State University Tanguay Lab 120 Hour Post-fertilization zebrafish Assay for Caudal Fin Malformation (AID 2283649)
Procedure, shortened: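 Binary brightfield scoring of caudal fin defects at 120 hpf after static, light-shielded exposure at 28C from 6 hpf. Tropical 5D embryos, chorion removed with pronase at 4 hpf, final DMSO 0.64%.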

[11] = Tanguay_ZF_120hpf_PIG_legacy: (Legacy) Oregon State University Tanguay Lab 120 Hour Post-fertilization zebrafish Assay for Pigmentation Malformation (AID 2283650)
Procedure, shortened: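 Endpoint is incidence of abnormal pigmentation at 120 hpf in dechorionated 5D zebrafish exposed singly from 6 hpf at 28C, DMSO vehicle at 0.64%. Embryos dying by 24 or 120 hpf are excluded from scoring.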

[12] = Tanguay_ZF_120hpf_CIRC_legacy: (Legacy) Oregon State University Tanguay Lab 120 Hour Post-fertilization zebrafish Assay for Circulatory Malformation (AID 2283651)
Procedure, shortened: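 Embryos are dechorionated at 4 hpf, plated one per well at 6 hpf, then held under static exposure at 28C until 120 hpf. Malformations are recorded as binary calls; mortality excludes other endpoints.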

[13] = Tanguay_ZF_120hpf_SWIM_legacy: (Legacy) Oregon State University Tanguay Lab 120 Hour Post-fertilization zebrafish Assay for Swim Bladder Malformation (AID 2283654);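 further: swim bladder malformation in each larva scored yes or no under brightfield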
Procedure, shortened: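 Static waterborne exposure of single dechorionated Tropical 5D zebrafish embryos, 6–120 hpf, 28C, 0.64% DMSO final. Read-out: swim bladder malformation, present/absent, relative to DMSO negative control; trimethyltin chloride 5uM served as positive control.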

[14] = Tanguay_ZF_120hpf_TRUN_legacy: (Legacy) Oregon State University Tanguay Lab 120 Hour Post-fertilization zebrafish Assay for Truncated Body (AID 2283655)
Procedure, shortened: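 Binary presence/absence of truncated body is recorded at 120 hpf by brightfield, with non-mortality endpoints skipped after death. Exposure is static from 6 hpf in sealed dark plates at 28C, using dechorionated wild-type zebrafish, 0.64% DMSO.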

[15] = Tanguay_ZF_120hpf_NC_legacy: (Legacy) Oregon State University Tanguay Lab 120 Hour Post-fertilization zebrafish Assay for Notochord and Tail Malformation (AID 2283656)
Procedure, shortened: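 Binary scoring of notochord distortion by brightfield microscopy; embryos dying were not scored. Wild-type Tropical 5D embryos, chorion removed, exposed singly and statically from 6 to 120 hpf, 28C, sealed, 0.64% DMSO.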

[16] = Tanguay_ZF_120hpf_MORT_legacy: (Legacy) Oregon State University Tanguay Lab 120 Hour Post-fertilization zebrafish Assay for Mortality (AID 2283633);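 on AC50: fitted as increase in binary mortality versus DMSO negative control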
Procedure, shortened: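 Static waterborne exposure from 6 to 120 hpf at 28C of single dechorionated wild-type (5D) embryos per well, 0.64% DMSO final. Death recorded present/absent by brightfield at 24 and 120 hpf.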

[17] = Tanguay_ZF_120hpf_PFIN_legacy: (Legacy) Oregon State University Tanguay Lab 120 Hour Post-fertilization zebrafish Assay for Pectoral Fin Malformation (AID 2283648);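 further: each larva judged yes or no for fin defect by brightfield with dead larvae skipped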
Procedure, shortened: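 Scoring of pectoral fin malformation was binary, made at 120 hpf on larvae exposed statically from 6 hpf after enzymatic chorion removal. Activity was fitted upward relative to DMSO controls at 0.64% (vol/vol).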

[18] = read-out: kallikrein-3 (KLK3), KLK3 (gene 354); experiment: LTEA_HepaRG_KLK3: Life Technologies and Expression Analysis (LTEA) Assay for kallikrein-3 (KLK3) using HepaRG (AID 2283652; active means hit-call score of the fitted dose curve at least 0.9, where 1 is the maximum; inactive means score below 0.9); details: mRNA level, 48 h; actives raise or lower the signal
Procedure, shortened: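 KLK3 transcript levels were measured by TaqMan qRT-PCR with normalisation to three housekeeping genes. HepaRG cultures received chemicals for 48 h at up to 100 uM (half-log, 8 points, 0.5% DMSO vehicle), fitted in both directions against DMSO.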

[19] = read-out: solute carrier (SLC22A6), SLC22A6 (gene 9356); experiment: LTEA_HepaRG_SLC22A6: Life Technologies and Expression Analysis (LTEA) Assay for solute carrier (SLC22A6) using HepaRG (AID 2283653; active means hit-call score of the fitted dose curve at least 0.9, where 1 is the maximum; inactive means score below 0.9); details: mRNA level, 48 h; actives raise or lower the signal
Procedure, shortened: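 SLC22A6 transcript was measured by TaqMan qRT-PCR, normalized to three housekeeping genes, after 48 h duplicate exposure of HepaRG cells (100 uM top, half-log steps, 0.5% DMSO); bidirectional fit against vehicle.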

[20] = read-out: solute carrier (SLC10A1), SLC10A1 (gene 6554); experiment: LTEA_HepaRG_SLC10A1: Life Technologies and Expression Analysis (LTEA) Assay for solute carrier (SLC10A1) using HepaRG (AID 2283657; active means hit-call score of the fitted dose curve at least 0.9, where 1 is the maximum; inactive means score below 0.9); details: mRNA level, 48 h; actives raise or lower the signal
Procedure, shortened: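 Cryopreserved HepaRG cells are thawed, plated and cultured 48 h; medium is then switched to serum-free induction medium and chemicals added (8 points, max 100 uM, 0.5% DMSO). After 48 h, RNA is isolated and SLC10A1 quantified by qRT-PCR.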

Measured: AC50

O=C(O)Cc1ccccc1Nc1c(Cl)cccc1Cl
not listed: [16] | [17] | [18] | [19] | [20]
inactive: all other assays above

CCCCc1ccc2c(n1)[C@@H](c1ccc(OC)cc1C[C@H](C)C(=O)O)[C@H](C(=O)O)[C@H]2c1ccc2c(c1)OCO2
not listed: [3] | [4] | [6] | [9] | [18] | [19] | [20]
inactive: all other assays above

Cc1ccc(Cl)cc1
not listed: [7] | [9] | [11] | [12] | [14] | [16]
inactive: all other assays above

CCCCCCC(=O)OCC
inactive: [16] | [2] | [6] | [8] | [11] | [12] | [13] | [14] | [15]

CC(C)(C)c1cc(O)c(C(C)(C)C)cc1O
active: [16] 11 µM | [1] 25.7 µM | [2] 25.7 µM | [5] 47.5 µM
inactive: [6] | [8] | [10] | [11] | [12] | [13] | [14]

Nc1ccc(S(=O)(=O)c2ccc(N)cc2)cc1
inactive: [16] | [2] | [5] | [6] | [17] | [10] | [11] | [12] | [13] | [14] | [15]

COCCOCCOC
not listed: [5] | [6] | [9] | [16] | [18] | [19] | [20]
inactive: all other assays above

Cc1cc(NC(=O)C(=O)O)cc(C)c1Oc1ccc(O)c2c1CCC2
active: [1] 0.0678 µM | [2] 0.526 µM | [5] 0.0689 µM | [8] 546 nM | [11] 3.39 nM
inactive: [3] | [6] | [9] | [10] | [12] | [13] | [14] | [15]

CN1CCN(Cc2cc(-c3ccc4[nH]c(=O)oc4c3)co2)[C@@H](c2ccc(F)cc2)C1
active: [4] 25.6 µM | [5] 25.7 µM | [14] 16.2 µM
not listed: [7] | [16] | [17] | [18] | [19] | [20]
inactive: all other assays above

Cc1ccc2ncccc2c1
not listed: [7] | [9] | [16] | [18] | [19] | [20]
inactive: all other assays above

COC(=O)c1ccc(O)cc1
not listed: [4] | [6] | [16] | [18] | [19] | [20]
inactive: all other assays above

CC=Cc1ccc(O)c(OC)c1
inactive: [16] | [1] | [2] | [5] | [6] | [7] | [17] | [10] | [11] | [13] | [15]

CCCCCCOCCO
inactive: [1] | [2] | [3] | [5] | [6] | [8] | [9] | [12] | [13] | [14]

CCCc1cc(=O)[nH]c(=S)[nH]1
inactive: [1] | [2] | [3] | [4] | [5] | [8] | [10] | [11] | [13] | [14] | [15]

C[C@]12C=CC(=O)C=C1CC[C@@H]1[C@@H]2C(=O)C[C@@]2(C)[C@H]1CC[C@]2(O)C(=O)CO
inactive: [16] | [1] | [3] | [5] | [6] | [8] | [9] | [10] | [12] | [13] | [15]

CC(=O)OC/C=C(\C)CCC=C(C)C
not listed: [3] | [4] | [6] | [7] | [9] | [14]
inactive: all other assays above

CCCCCC(=O)O
not listed: [7] | [16] | [17] | [18] | [19] | [20]
inactive: all other assays above

Cc1ccc(C)c(C)c1
not listed: [4] | [9] | [16] | [17] | [18]
inactive: all other assays above

Clc1cc(Cl)c(Cl)cc1Cl
inactive: [16] | [3] | [5] | [6] | [8] | [10] | [11] | [12] | [13] | [14]

CCOc1ccc2c(c1)C(C)=CC(C)(C)N2
active: [4] 19.4 µM | [5] 15.9 µM
not listed: [7] | [16] | [17] | [18] | [19] | [20]
inactive: all other assays above

CC(C)c1ccc(C(=O)N=C(N)N)cc1S(C)(=O)=O
inactive: [16] | [1] | [2] | [5] | [6] | [8] | [10] | [11] | [12] | [13] | [14]

O=c1[nH]cc(F)c(=O)[nH]1
not listed: [1] | [7] | [12] | [17] | [18] | [19] | [20]
inactive: all other assays above

Nc1ccc2c(c1)C(=O)c1ccccc1C2=O
not listed: [3] | [4] | [7] | [9] | [17] | [18] | [19] | [20]
inactive: all other assays above

Cc1cccc(Nc2cc(Cl)nc(SCC(=O)O)n2)c1C
not listed: [2] | [4] | [17] | [18] | [19] | [20]
inactive: all other assays above

FC(F)(F)C(F)(F)C(F)(F)C(F)(F)C(F)(F)C(F)(F)CCI
inactive: [1] | [2] | [3] | [5] | [7] | [8] | [10] | [12] | [13] | [14]
